# IL-1B inflam inh: qHTS for Inhibitors of Inflammasome Signaling: IL-1-beta AlphaLISA Primary Screen. activity change, % at 57.5 µM. 360,000 compounds, 4.7% hits. THP-1 LPS/ATP IL-1B secretion, AlphaLISA, 16 h; active compounds read low. AID 743279, 2014; in the data active = activity change below about -50%; inconclusive = mostly about -30% to -49%; also: % is scaled to controls: 0 for no effect and ±100 for the full control effect
#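 Secreted IL-1B measured by AlphaLISA bead assay after 16 h compound exposure of THP-1 cells; compounds (final up to 57.5 uM) added 1 h before LPS (250 ng/mL) and ATP (1.25 mM) stimulation; lower signal means less secretion.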
# TDP1 cell noCPT: qHTS for Inhibitors of human tyrosyl-DNA phosphodiesterase 1 (TDP1): qHTS in cells in absence of CPT. DT40 Tdp1-/- hTDP1 cells, no CPT, ATP luminescence, 48 h. Potency, µM (titrated, usually from 46.2 µM), for inactives: top-dose activity change, negative = growth inhibition, most hits filed as inhibitors. 420,000 compounds, 15% hits. AID 686978, 2013; also: potency is read from the fitted curve at half-maximal effect; % is scaled to controls: 0 for no effect and ±100 for the full control effect; nearly all actives have a fitted effect of over 55% in size
#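 Compound effects on proliferation are scored in DT40 Tdp1-/-;hTDP1 cells in the absence of CPT. ATP levels (CellTiter-Glo luminescence) are recorded after a ≥48 hr, 37 °C incubation.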
# TDP1 cell CPT: qHTS for Inhibitors of human tyrosyl-DNA phosphodiesterase 1 (TDP1): qHTS in cells in presence of CPT; chicken DT40 Tdp1-/-;hTDP1 cells + 20 nM CPT, ATP luminescence, 48 h; Potency, µM (top dose mostly 46.2 µM), without a hit: at the top dose activity change, negative = growth inhibition, hits mostly inhibitors; 420,000 compounds, 12% hits; AID 686979, 2013; also: potency is read from the fitted curve at half-maximal effect; % is scaled to controls: 0 for no effect and ±100 for the full control effect; nearly all actives have a fitted effect of over 55% in size
#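 Cell growth measured by CellTiter-Glo luminescence after a minimum 48 h, 37 C compound exposure with 20 nM CPT in Tdp1-knockout DT40 cells stably expressing hTDP1, seeded 400/well; qHTS titration format.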
# TGFb SMAD3 inh: qHTS for Inhibitors of TGF-b. 410,000 compounds, 1.2% hits. AID 588855, 2011. Potency, µM (doses to about 46.1 µM), inactives show at the top dose activity, negative = inhibition, actives largely listed as inhibitors. HepG2 CAGA-GFP TGF-b/SMAD3 reporter, GFP fluorescence, 18 h; TGF-beta stimulated, 500 pg/mL final; also: potency is read from the fitted curve at half-maximal effect; % is scaled to controls: 0 for no effect and ±100 for the full control effect; nearly all actives have a fitted effect of over 65% in size
#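 Using HEPG2 CAGA-GFP reporter cells at 1000 cells/well, we pinned test compounds, stimulated with recombinant TGF-beta (500 pg/mL final) and measured total well GFP after 18 h.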
# TDP1 inh: qHTS Assay for Inhibitors of Tyrosyl-DNA Phosphodiesterase (TDP1) | 350,000 compounds, 0.28% hits | recombinant TDP1, AlphaScreen DNA substrate cleavage | Potency, µM (top dose mostly 130 µM), for the others: top-dose activity change, negative = inhibition, actives largely listed as inhibitors | AID 485290, 2010 | Tyrosyl-DNA phosphodiesterase 1 (Homo sapiens), Q9NUW8; also: potency is read from the fitted curve at half-maximal effect; % is scaled to controls: 0 for no effect and ±100 for the full control effect; nearly all actives have a fitted effect of over 40% in size
# Target sequence (Q9NUW8 whole entry, looked up): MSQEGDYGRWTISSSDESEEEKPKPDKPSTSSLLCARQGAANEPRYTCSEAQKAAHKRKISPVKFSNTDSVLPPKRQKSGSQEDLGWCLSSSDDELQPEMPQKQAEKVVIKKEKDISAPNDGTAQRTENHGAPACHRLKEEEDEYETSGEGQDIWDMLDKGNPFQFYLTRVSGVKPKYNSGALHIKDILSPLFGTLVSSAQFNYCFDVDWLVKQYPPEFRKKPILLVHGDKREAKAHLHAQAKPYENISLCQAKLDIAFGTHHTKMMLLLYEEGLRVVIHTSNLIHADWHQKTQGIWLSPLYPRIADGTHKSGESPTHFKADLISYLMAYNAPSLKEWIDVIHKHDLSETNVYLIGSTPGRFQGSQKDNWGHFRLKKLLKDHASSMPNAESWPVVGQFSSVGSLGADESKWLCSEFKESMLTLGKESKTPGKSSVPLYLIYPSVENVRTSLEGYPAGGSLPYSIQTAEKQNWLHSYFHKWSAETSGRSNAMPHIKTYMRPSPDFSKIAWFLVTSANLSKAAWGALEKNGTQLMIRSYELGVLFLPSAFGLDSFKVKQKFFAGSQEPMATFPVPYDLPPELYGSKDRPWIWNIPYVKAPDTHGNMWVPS
#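 Tdp1 1 nM final; 15 min RT w/ cpd; substrate 15 nM, 5 min; beads 10 ug/ml, 10 min; AlphaScreen read. Neg ctrl: no enzyme.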
# HepG2 tox: qHTS for Inhibitors of TGF-b: Cytotox Counterscreen | HepG2 CAGA-GFP viability, ATP luminescence, 18 h | Potency, µM (top dose mostly 46.1 µM), for the others: top-dose activity change, negative = cytotoxicity, usual class: cytotoxic | 410,000 compounds, 0.76% hits | AID 588856, 2011; also: potency is read from the fitted curve at half-maximal effect
#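 CellTiter-Glo luminescence gave cytotoxicity after 18 hours at 37 degrees C. The cells were HepG2 CAGA-GFP in 1% FBS DMEM, stimulated with 500 pg/mL TGF-beta after compound addition. %Activity was normalised to no-cell wells (complete cell-killing) and DMSO (no toxicity), and curves were fitted and classified.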
# * = called active by the depositor; ? = inconclusive; . = no result shown; [ ] = remark or other dose. This is a sample that favours compounds with a hit; in the whole collection about 19% have one here. Unless noted, calls follow the shape of the dose curve; as a rule, active = well fitted curve in the direction sought with a large enough effect; inconclusive = small, poorly fitted or top-dose-only effect, or another doubt; inactive = no such curve, though single readings can be large; an effect the other way counts as inactive or inconclusive.
SMILES,IL-1B inflam inh,TDP1 cell noCPT,TDP1 cell CPT,TGFb SMAD3 inh,TDP1 inh,HepG2 tox
Cc1ccc2[nH]c3c(c2c1)CCc1cn[nH]c1-3,-13,23µM*,?,-22%,8%,-27%
Cc1ccc(OCC(=O)Nc2ccc(OCc3cc(=O)n4ccsc4n3)cc2)cc1,.,-16%,1%,1%,12%,-1%
O=C(CSc1nccn1-c1cccc(Cl)c1)Nc1ccc2c(c1)OCO2,.,-25%,?,-24%,9%,-20%
Cc1cccc(C)c1NC(=O)C(c1ccccc1OC(F)(F)F)N1CCC(c2ccccc2)CC1 (configuration not stated),-19,16µM*,?,.,.,.
Cc1cccc(CNC(=O)c2c3n(c(C)cc2=O)-c2ccccc2SC(c2ccsc2)C3)n1 (configuration not stated),.,-13%,-22%,.,.,.
COC(=O)c1cccc(N(CC(=O)NC2CCCC2)C(=O)CCC(=O)Nc2cc(C)on2)c1,18,-10%,-2%,8%,-3%,9%
CSCC(=O)NC1CCCN(C2Cc3ccccc3C2)C1 (configuration not stated),16,-3%,0%,?,.,7.9µM*
COc1cccc(Nc2nc(C(N)CC(C)C)cs2)n1 (configuration not stated),?,?,16µM*,11µM*,.,-103%
O=C(CSc1nnc(NC(=O)C2CC(=O)N(c3ccc(F)cc3)C2)s1)NCc1ccco1 (configuration not stated),-6,-9%,-15%,29%,2%,-2%
Cc1c(C(=O)NCCCN2CCOCC2)sc2nc(-c3ccccc3)cn12,.,.,.,.,5%,.
O=C(NCN1CCc2ccccc2C1)c1cnccn1,11,23µM*,?,?,4%,-19%
COc1ccc(/C=C(/NC(=O)c2ccccc2)c2nc3ccc(Cl)cc3[nH]2)cc1OC,-8,21µM*,-95%,0%,3%,2%
CC(C)CNC(=O)C1(C)CCCN1C(=O)c1cc2ccccc2s1 (configuration not stated),0,-23%,-29%,-12%,.,-6%
CCc1ccc(NC(=O)C2=CC(c3ccc(OC)cc3)=NS(=O)(=O)N2C)cc1,-10,?,?,?,.,-22%
CCc1nc2ccc(C(=O)NCCN3CCCC3)cn2c1N(C)Cc1ccc(OC)cc1,?,?,?,43%,.,3%
O=C(NCCCc1ccccc1)c1ccc([N+](=O)[O-])cc1Cl,6,?,11%,17%,.,9%
O=c1cc(NCCc2ccccc2)c2ccccc2o1,-59*,8.2µM*,10µM*,-1%,-5%,-15%
COc1ccc(C2C(C#N)=C(N)Nc3onc(C(C)(C)C)c32)c(OC)c1 (configuration not stated),-30,18µM*,?,-28%,3%,-2%
Cc1ccc(NC(=O)c2nc(S(=O)(=O)Cc3ccccc3F)ncc2Cl)cc1,.,0.89µM*,1.3µM*,?,.,10µM*
CC(=O)c1cccc(Nc2c3c(nc4ccccc24)CCC3)c1,68,2.1µM*,2.1µM*,?,.,-28%
O=C1NC(=Nc2ccccc2)S/C1=C\c1cccs1,12,?,?,0%,-8%,113%
O=c1c2ccccc2nc(/C=C/c2ccc([N+](=O)[O-])cc2)n1CCCO,.,21µM*,?,-6%,4%,3%
CCCOc1ccc(-c2nc(N3CCN(C)CC3)c3ccccc3n2)cc1,-20,?,23µM*,?,.,-55%
Cc1cc(C)c(O)c(-c2cc(C(=O)NCCc3ccc(S(N)(=O)=O)cc3)[nH]n2)c1,-51*,9.2µM*,-22%,-23%,6%,8%
COc1ccccc1-c1cc(C(=O)N/N=C\c2cn(C)nc2C)c2ccccc2n1,1,13µM*,?,9%,8%,7%
SMILES,IL-1B inflam inh,TDP1 cell noCPT,TDP1 cell CPT,TGFb SMAD3 inh,TDP1 inh,HepG2 tox
CCOCCCn1c(=N)c(S(=O)(=O)c2ccc(C)cc2)cc2c(=O)n3ccccc3nc21,.,.,.,3%,.,-16%
Fc1ccc(-c2nc3ccc(Br)cn3c2Cc2ccsc2)cc1,65,?,?,?,.,-31%
O=C(Cn1c(=O)sc2ccccc21)Nc1ccccc1,-7,21µM*,26µM*,-2%,2%,-1%
CC(NC(=O)CCNC(=O)N1CCn2c1nc1ccccc12)c1ccccc1 (configuration not stated),-5,?,-1%,-7%,1%,-3%
COc1cccc(-c2ccc3ncnc(NCc4cccc(C)c4)c3c2)c1,.,.,.,?,2%,-13%
Cn1nccc1C(=O)N/N=C/c1c(O)ccc2ccccc12,286,3.3µM*,4.6µM*,-9%,-10%,-7%
COc1ccc(-c2cc(C(F)(F)F)nc(-n3cc(Cl)cn3)n2)cc1,.,?,15µM*,1%,-2%,-7%

# Screens as filed in PubChem.
